Reference: the supplement of paper PMC10849652
About 8,800 targets were measured; listed, in parts, are those with a hit and a random draw of the rest. About 0.5% of all pairs of compound and target were hits. Values without a mark were called inactive.

Columns and labels:
Experiment in all cases: log2 fold change, soluble protein after heating vs DMSO (PISA); higher = thermal stabilisation; K562 lysate, 10 uM; active = over 0.2 and 3.5 SD of the protein, either way, in both replicates (recomputed)
[1] = compound: NCC(=O)Nc1ccc(-n2nc(C(F)(F)F)cc2-c2ccc3c(ccc4ccccc43)c2)cc1
Procedure, shortened: (§1)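 Log-two fold change in thermal stability relative to solvent controls is reported from duplicates. For each sample, crude K562 extract from dounce-homogenised pellets in PBS pH 7.4 with 1 mM MgCl2, at 1 mg/mL protein, was treated with 10 μM compound for 30 min. Aliquots heated for 3 min across 48°C-58°C were pooled, brought to 0.5% NP-40 at 4°C and cleared at 21,000xg for 90 min. The supernatant was quantified by TMTpro 16plex LC-MS/MS with channel sums equalised.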

[2] = compound: O=C(CCCCCCC(=O)Nc1ccccc1)NO [vorinostat]
Procedure, shortened: as §1

[3] = compound: O=C(O)c1ccc2c(c1)nc(Nc1cccc(Cl)c1)c1ccncc12 [silmitasertib]
Procedure, shortened: as §1

[4] = compound: O=C1NC(=O)C(c2cnc3ccccn23)=C1c1cn2c3c(cc(F)cc13)CN(C(=O)N1CCCCC1)CC2
Procedure, shortened: as §1

[5] = compound: c1cn2cc(-c3ccc4cn[nH]c4c3)nc(Nc3ccc(N4CCOCC4)cc3)c2n1 [entospletinib]
Procedure, shortened: as §1

UniProt P13667, sequence (P13667 whole entry, looked up): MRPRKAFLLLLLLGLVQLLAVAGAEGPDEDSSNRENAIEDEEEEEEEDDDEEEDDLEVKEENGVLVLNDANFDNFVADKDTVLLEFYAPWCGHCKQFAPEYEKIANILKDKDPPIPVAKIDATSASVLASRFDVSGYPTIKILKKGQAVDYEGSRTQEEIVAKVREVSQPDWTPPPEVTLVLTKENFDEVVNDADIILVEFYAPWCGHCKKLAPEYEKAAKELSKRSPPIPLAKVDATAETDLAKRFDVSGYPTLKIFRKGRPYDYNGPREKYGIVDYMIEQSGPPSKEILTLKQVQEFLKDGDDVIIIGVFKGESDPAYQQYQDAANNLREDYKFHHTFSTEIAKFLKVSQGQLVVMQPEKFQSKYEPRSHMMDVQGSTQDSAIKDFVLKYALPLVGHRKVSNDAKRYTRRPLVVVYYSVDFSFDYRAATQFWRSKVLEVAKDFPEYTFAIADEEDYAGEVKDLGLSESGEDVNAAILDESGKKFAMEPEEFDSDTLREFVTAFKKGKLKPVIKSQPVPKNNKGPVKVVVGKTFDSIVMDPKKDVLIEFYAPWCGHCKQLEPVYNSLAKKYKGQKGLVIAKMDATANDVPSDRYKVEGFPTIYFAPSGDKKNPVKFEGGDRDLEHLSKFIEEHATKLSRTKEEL
UniProt P48634, sequence (P48634 whole entry, looked up): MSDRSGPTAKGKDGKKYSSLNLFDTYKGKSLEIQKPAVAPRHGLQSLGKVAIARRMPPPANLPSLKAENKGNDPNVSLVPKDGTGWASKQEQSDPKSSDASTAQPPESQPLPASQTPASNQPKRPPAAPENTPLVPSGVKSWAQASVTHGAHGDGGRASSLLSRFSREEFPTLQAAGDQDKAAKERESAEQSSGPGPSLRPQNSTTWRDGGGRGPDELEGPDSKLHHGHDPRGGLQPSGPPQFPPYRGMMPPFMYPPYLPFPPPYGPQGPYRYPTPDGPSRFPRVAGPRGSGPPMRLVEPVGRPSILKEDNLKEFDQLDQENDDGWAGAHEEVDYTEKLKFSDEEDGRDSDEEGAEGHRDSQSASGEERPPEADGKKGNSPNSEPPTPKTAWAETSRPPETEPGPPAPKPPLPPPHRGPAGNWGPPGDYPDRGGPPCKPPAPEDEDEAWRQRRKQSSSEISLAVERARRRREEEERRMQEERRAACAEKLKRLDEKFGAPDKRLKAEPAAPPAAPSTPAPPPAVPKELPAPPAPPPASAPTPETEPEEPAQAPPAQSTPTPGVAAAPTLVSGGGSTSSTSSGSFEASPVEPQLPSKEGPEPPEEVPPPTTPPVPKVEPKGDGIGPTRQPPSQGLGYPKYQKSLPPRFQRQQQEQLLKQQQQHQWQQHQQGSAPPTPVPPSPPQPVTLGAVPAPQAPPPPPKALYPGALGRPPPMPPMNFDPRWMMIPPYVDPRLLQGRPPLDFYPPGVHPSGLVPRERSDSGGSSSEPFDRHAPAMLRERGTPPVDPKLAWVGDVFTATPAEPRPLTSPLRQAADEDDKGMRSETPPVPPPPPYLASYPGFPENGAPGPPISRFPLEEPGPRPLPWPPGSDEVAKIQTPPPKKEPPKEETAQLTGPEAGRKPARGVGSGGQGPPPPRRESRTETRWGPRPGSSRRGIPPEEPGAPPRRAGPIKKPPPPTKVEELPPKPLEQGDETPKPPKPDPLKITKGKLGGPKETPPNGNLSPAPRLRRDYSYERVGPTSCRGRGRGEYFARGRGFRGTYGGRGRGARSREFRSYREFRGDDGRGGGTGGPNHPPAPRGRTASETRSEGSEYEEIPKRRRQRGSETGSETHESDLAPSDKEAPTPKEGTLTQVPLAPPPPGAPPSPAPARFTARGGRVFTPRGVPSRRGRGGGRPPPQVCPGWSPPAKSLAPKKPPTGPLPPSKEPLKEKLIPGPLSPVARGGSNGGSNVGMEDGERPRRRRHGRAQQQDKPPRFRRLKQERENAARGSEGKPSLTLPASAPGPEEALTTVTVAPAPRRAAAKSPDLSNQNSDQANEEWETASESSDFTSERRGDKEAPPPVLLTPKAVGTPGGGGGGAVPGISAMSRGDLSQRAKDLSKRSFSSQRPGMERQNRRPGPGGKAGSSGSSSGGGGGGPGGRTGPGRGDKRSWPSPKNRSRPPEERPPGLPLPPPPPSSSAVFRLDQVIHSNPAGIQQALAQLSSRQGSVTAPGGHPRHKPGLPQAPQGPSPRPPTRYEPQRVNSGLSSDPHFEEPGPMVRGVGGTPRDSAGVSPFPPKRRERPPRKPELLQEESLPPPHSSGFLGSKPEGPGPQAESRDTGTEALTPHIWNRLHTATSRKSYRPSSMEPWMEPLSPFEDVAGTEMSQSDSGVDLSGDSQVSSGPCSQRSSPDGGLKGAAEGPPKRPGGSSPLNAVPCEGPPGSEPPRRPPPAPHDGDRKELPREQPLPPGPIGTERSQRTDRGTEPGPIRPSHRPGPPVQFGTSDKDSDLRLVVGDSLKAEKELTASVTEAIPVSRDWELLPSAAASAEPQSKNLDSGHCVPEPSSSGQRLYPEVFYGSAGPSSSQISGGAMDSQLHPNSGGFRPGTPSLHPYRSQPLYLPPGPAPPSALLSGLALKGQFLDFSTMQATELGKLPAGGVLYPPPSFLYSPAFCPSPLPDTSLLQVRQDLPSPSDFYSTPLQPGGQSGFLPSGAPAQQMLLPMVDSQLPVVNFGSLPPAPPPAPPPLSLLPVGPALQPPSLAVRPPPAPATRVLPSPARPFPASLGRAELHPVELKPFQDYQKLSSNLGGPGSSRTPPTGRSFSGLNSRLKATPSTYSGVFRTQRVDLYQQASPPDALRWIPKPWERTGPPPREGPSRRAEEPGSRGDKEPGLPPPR
UniProt P13861, sequence (P13861 whole entry, looked up): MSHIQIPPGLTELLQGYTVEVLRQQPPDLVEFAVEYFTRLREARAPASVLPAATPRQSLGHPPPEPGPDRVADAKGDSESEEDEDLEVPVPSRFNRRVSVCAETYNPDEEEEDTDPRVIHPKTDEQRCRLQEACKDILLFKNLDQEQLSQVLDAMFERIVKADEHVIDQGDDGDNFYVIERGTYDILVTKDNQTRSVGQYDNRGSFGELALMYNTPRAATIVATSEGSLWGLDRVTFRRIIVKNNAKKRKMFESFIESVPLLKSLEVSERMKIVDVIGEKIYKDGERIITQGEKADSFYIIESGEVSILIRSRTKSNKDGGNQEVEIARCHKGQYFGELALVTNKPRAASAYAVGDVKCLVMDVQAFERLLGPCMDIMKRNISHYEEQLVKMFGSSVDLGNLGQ
UniProt P31323, sequence (P31323 whole entry, looked up): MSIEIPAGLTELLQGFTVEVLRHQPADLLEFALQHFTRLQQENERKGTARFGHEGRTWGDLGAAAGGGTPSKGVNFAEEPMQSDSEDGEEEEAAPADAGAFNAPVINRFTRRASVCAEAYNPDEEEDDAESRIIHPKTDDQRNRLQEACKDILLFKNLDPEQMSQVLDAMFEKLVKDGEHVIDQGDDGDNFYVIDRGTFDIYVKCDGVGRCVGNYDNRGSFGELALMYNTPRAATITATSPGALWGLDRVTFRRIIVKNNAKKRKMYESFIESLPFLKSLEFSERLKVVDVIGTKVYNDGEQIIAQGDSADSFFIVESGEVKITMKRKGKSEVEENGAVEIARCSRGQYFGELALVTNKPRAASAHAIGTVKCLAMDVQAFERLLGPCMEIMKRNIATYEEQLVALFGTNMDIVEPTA
UniProt P23219, sequence (P23219 whole entry, looked up): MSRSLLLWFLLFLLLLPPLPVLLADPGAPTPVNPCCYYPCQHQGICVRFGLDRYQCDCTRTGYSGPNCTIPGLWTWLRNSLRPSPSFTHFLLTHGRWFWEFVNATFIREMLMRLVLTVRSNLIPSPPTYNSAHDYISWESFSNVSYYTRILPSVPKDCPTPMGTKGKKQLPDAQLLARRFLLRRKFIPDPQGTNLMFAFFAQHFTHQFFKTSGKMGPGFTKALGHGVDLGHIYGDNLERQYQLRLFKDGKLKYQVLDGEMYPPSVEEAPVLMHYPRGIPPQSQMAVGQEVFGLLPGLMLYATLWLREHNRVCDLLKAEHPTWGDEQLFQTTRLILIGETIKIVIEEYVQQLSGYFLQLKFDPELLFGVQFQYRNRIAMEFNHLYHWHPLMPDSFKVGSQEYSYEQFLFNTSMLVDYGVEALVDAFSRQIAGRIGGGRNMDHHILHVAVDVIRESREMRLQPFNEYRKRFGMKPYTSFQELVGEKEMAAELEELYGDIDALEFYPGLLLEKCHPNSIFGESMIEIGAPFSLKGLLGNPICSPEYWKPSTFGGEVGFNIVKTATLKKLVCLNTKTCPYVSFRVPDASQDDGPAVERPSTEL
UniProt Q9Y606, sequence (Q9Y606 whole entry, looked up): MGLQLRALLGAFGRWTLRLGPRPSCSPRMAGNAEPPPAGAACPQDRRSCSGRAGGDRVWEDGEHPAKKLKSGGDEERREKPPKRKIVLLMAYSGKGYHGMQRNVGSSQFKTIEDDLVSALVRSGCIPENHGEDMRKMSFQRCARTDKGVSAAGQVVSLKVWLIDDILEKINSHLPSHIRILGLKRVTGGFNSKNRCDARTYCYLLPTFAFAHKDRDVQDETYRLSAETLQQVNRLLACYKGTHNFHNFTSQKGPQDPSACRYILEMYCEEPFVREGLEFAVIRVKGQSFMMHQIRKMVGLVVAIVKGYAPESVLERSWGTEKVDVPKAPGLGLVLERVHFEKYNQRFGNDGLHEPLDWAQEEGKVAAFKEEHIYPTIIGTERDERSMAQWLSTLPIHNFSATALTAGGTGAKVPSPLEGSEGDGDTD
UniProt P35236, sequence (P35236 whole entry, looked up): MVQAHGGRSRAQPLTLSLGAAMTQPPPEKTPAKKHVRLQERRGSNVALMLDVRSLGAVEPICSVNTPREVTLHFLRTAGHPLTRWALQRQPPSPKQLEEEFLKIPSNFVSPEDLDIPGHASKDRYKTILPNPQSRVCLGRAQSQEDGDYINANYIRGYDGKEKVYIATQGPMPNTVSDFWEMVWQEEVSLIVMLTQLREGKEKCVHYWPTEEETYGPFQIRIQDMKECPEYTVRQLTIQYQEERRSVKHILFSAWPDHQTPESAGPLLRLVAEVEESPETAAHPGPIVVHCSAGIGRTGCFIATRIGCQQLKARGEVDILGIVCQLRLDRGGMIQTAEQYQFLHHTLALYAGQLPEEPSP

Work on PHKG2 (UniProt P15735) yielded a log2 fold change [1] of -0.029, a log2 fold change [2] of 0.013 and a log2 fold change [3] of 0.008. It also gave a log2 fold change [4] of -0.022 and a log2 fold change [5] of 0.026.

PIP4K2C (UniProt Q8TBX8) was tested, and the log2 fold change [1] was 0.021, the log2 fold change [2] was -0.07 and the log2 fold change [3] was 0.425 (active). It also gave a log2 fold change [4] of 0.063 and a log2 fold change [5] of 0.004.

POLR2F (UniProt P61218) was tested, and the log2 fold change [1] was -0.019, the log2 fold change [2] was 0.171 and the log2 fold change [3] was 0.008. For the same target, the log2 fold change [4] was 0.027 and the log2 fold change [5] was -0.086.

Work on PRRC2A (UniProt P48634) yielded a log2 fold change [1] of 0.012, a log2 fold change [2] of 0.108 and a log2 fold change [3] of -0.026. It also gave a log2 fold change [4] of -0.018 and a log2 fold change [5] of -0.003.

PPP1R12B isoform 6 (UniProt O60237) showed a log2 fold change [1] of 0.168, a log2 fold change [2] of -0.063 and a log2 fold change [3] of 0.091. It also gave a log2 fold change [4] of -0.005 and a log2 fold change [5] of -0.052.

PRKCB isoform 2 (UniProt P05771) gave a log2 fold change [1] of 0.046, a log2 fold change [2] of -0.145 and a log2 fold change [3] of 0.012. For the same target, the log2 fold change [4] was -0.164 and the log2 fold change [5] was 0.004.

Work on PRKCSH isoform 2 (UniProt P14314) yielded a log2 fold change [1] of -0.046, a log2 fold change [2] of 0.126 and a log2 fold change [3] of -0.057. It also gave a log2 fold change [4] of -0.019 and a log2 fold change [5] of 0.037.

In the case of PRKAR2A (UniProt P13861), the log2 fold change [1] is reported as 0.005, the log2 fold change [2] is reported as -0.037 and the log2 fold change [3] is reported as -0.008. The log2 fold change [4] was -0.06 and the log2 fold change [5] was -0.035.

With POLB (UniProt P06746) the log2 fold change [1] was 0.027, the log2 fold change [2] was -0.302 (active) and the log2 fold change [3] was -0.106. For the same target, the log2 fold change [4] was -0.023 and the log2 fold change [5] was 0.022.

With PDS5A (UniProt Q29RF7) the log2 fold change [1] was -0.001, the log2 fold change [2] was -0.525 (active) and the log2 fold change [3] was 0.073. It also gave a log2 fold change [4] of -0.01 and a log2 fold change [5] of 0.047.

PHKA2 (UniProt P46019) was tested, and the log2 fold change [1] was 0.017, the log2 fold change [2] was -0.29 (active) and the log2 fold change [3] was 0.105. It also gave a log2 fold change [4] of -0.048 and a log2 fold change [5] of -0.012.

PPME1 isoform 4 (UniProt Q9Y570) showed a log2 fold change [1] of -0.02, a log2 fold change [2] of -0.03 and a log2 fold change [3] of 0.013. For the same target, the log2 fold change [4] was 0.005 and the log2 fold change [5] was 0.031.

In the case of PPT2 isoform 3 (UniProt Q9UMR5), the log2 fold change [1] is reported as 0.055, the log2 fold change [2] is reported as 0.398 (active) and the log2 fold change [3] is reported as 0.034. For the same target, the log2 fold change [4] was -0.018 and the log2 fold change [5] was -0.006.

In the case of PTPN7 isoform 3 (UniProt P35236), the log2 fold change [1] is reported as 0.031, the log2 fold change [2] is reported as -0.491 (active) and the log2 fold change [3] is reported as 0.01. The log2 fold change [4] was -0.044 and the log2 fold change [5] was -0.008.

In the case of PCF11 (UniProt O94913), the log2 fold change [1] is reported as 0.043, the log2 fold change [2] is reported as -0.339 (active) and the log2 fold change [3] is reported as -0.023. For the same target, the log2 fold change [4] was -0.001 and the log2 fold change [5] was 0.016.

For QKI (UniProt Q96PU8), the log2 fold change [1] was -0.008, the log2 fold change [2] was -0.147 and the log2 fold change [3] was 0.021. The log2 fold change [4] was 0.045 and the log2 fold change [5] was 0.007.

Work on PRKAR2B (UniProt P31323) yielded a log2 fold change [1] of 0.014, a log2 fold change [2] of -0.093 and a log2 fold change [3] of 0.009. For the same target, the log2 fold change [4] was 0.025 and the log2 fold change [5] was -0.055.

With PFN1 (UniProt P07737) the log2 fold change [1] was -0.006, the log2 fold change [2] was 0.083 and the log2 fold change [3] was -0.004. The log2 fold change [4] was -0.014 and the log2 fold change [5] was 0.006.

In the case of PUS1 (UniProt Q9Y606), the log2 fold change [1] is reported as 0.04, the log2 fold change [2] is reported as -0.321 (active) and the log2 fold change [3] is reported as 0.041. The log2 fold change [4] was -0.013 and the log2 fold change [5] was -0.022.

With PLK1 (UniProt P53350) the log2 fold change [1] was 0.027, the log2 fold change [2] was -0.638 (active) and the log2 fold change [3] was 0.005. It also gave a log2 fold change [4] of 0.022 and a log2 fold change [5] of 0.072.

Work on PTGS1 isoform 6 (UniProt P23219) yielded a log2 fold change [1] of -0.013, a log2 fold change [2] of 0.05 and a log2 fold change [3] of -0.033. For the same target, the log2 fold change [4] was 0.003 and the log2 fold change [5] was -0.017.

For PDIA4 (UniProt P13667), the log2 fold change [1] was 0.001, the log2 fold change [2] was 0.119 and the log2 fold change [3] was -0.011. For the same target, the log2 fold change [4] was 0.021 and the log2 fold change [5] was 0.004.

With PDCD4 (UniProt Q53EL6) the log2 fold change [1] was 0.004, the log2 fold change [2] was -0.378 (active) and the log2 fold change [3] was 0.014. It also gave a log2 fold change [4] of 0.003 and a log2 fold change [5] of 0.038.

For PHKB isoform 3 (UniProt Q93100), the log2 fold change [1] was -0.023, the log2 fold change [2] was -0.288 (active) and the log2 fold change [3] was 0.07. For the same target, the log2 fold change [4] was 0.016 and the log2 fold change [5] was 0.023.
